About 83,000 compounds went through this panel and 20% of them were active in at least one assay; those are over-represented in the sample as a whole.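 Values shown are percent growth following 48 h exposure of cells in 96-well plates to a single concentration of compound; below 10 was considered active.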 Active and inactive are the calls of the source.
test system: MDA-MB-468 breast; assay: NCI-60 one-dose screen, 48 h (100 = growth as untreated, 0 = no growth, -100 = all killed); conditions: 10 µM unless noted

Row | Structure (SMILES) | growth
1 | CC[C@H](CO)Nc1nc(NCc2ccccc2)c2ncn(C(C)C)c2n1 | 85% (inactive)
2 | CCN1CCN(C(=O)[C@]23CCC(C)(C)C[C@@H]2C2=CC[C@@H]4[C@@]5(C)C/C(=C/c6ccncc6)C(=O)C(C)(C)[C@@H]5CC[C@@]4(C)[C@]2(C)CC3)CC1 | -49.8% (active)
3 | O=C(Nc1cccc2[nH]c(C(F)(F)F)nc12)c1ccc(Br)cc1F | 11.9% (inactive)
